# PubChem BioAssay (NCATS)
# Inconclusive results are not listed. Entries that show only a call come without a potency. A number with no mark means an inactive call. The source made the active and inactive calls. The call rests on the fitted dose curve; in most records, active means well fitted cell-killing curve with a large enough effect; inconclusive means small, poorly fitted or top-dose-only effect, or effect the other way; inactive means flat fitted curve, though single readings scatter.
# Legend:
# Assay in all cases: Primary qHTS to identify gynecologic anti-cancer compounds using libraries of approved drugs and bioactive compounds (AID 1345084); further: nearly all actives have a fitted effect of over 55% in size
# Details in all cases: Gynecologic cancer cell panel viability, ATPlite luminescence, 48 h; series mostly up to 57.5 µM
# [1] = tested on: PA-1
# Procedure, shortened: (§1)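 Luminescence from the ATPlite ATP-monitoring reagent indicates viable cell number; lower signal means cytotoxicity. Cells received compound 16 h after seeding and were exposed for 48 h across five concentrations.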
# [2] = tested on: Tov-21-G
# Procedure, shortened: as §1
# [3] = tested on: Tov112D
# Procedure, shortened: as §1
# Potency means the concentration at half of the fitted maximal effect.
SMILES,Potency [1],Potency [2],Potency [3],"activity change, negative = cytotoxicity [1]","activity change, negative = cytotoxicity [2]","activity change, negative = cytotoxicity [3]"
O=C(NCCCCCCCCNC(=O)C(Cl)Cl)C(Cl)Cl,inactive,inactive,inactive,–,–,–
COC1CCN(c2cccc(-c3cc(NC(C)=O)nc(-n4nc(C)cc4C)n3)n2)CC1,inactive,inactive,inactive,–,–,–
CCC(C)C(=O)O[C@H]1[C@H](O)[C@@]2(COC(C)=O)C(CC1(C)C)C1=CCC3[C@@]4(C)CC[C@H](O[C@@H]5O[C@H](C(=O)O)[C@@H](O)[C@H](O)[C@H]5O)[C@@](C)(CO)C4CC[C@@]3(C)[C@]1(C)C[C@@H]2O (some centres undefined),–,–,–,5.51% [at 11.6 µM],17.2% [at 11.6 µM],6.69% [at 11.6 µM]
O=C(N[C@H]1CCC[C@H](CO)C1)C1CCN(c2nc3cc(Cl)c(-c4ccc(Cl)cc4)cc3o2)CC1,inactive,inactive,inactive,–,–,–
C[C@@H](NC(=O)[C@H](O)c1cc(F)cc(F)c1)C(=O)N[C@@H]1C(=O)N(C)c2ccccc2-c2ccccc21,inactive,inactive,inactive,–,–,–
O=C(NCc1ccccc1-c1ccccc1C(=O)NCCc1ccccn1)OCc1ccccc1,inactive,inactive,inactive,–,–,–
CC(C)(C)[C@H](NC(=O)c1ccc(N)c(Cl)c1)C(=O)N1CCC[C@H]1C(=O)N[C@H](C#N)CC(=O)O,inactive,inactive,inactive,–,–,–
CC(C)c1noc(C2CCN(c3ncnc(Nc4ccc(S(C)(=O)=O)cc4F)c3[N+](=O)[O-])CC2)n1,inactive,inactive,inactive,–,–,–
CN(C)C(=O)Nc1cccc(-c2ccc(N(C)C)cc2)c1,inactive,inactive,inactive,–,–,–
CC(=O)Nc1cccc(Nc2ncnc(N3CCC(OCc4ccc(OC(F)(F)F)cc4)CC3)n2)c1C,inactive,inactive,inactive,–,–,–
Cc1cc(Nc2nc(-c3ccccc3)nc3ccccc23)n[nH]1,10 µM (active),10 µM (active),inactive,–,–,–
O=c1cc(OCc2ccc(F)cc2)ccn1-c1ccc(OCCN2CCCC2)cc1,inactive,inactive,inactive,–,–,–
CC(=O)OC(C)(C)/C=C/C(=O)[C@](C)(O)[C@H]1C(O)C[C@@]2(C)[C@@H]3CC=C4[C@@H](C=C(O[C@@H]5O[C@H](CO)[C@@H](O)[C@H](O)[C@H]5O)C(=O)C4(C)C)[C@]3(C)C(=O)C[C@]12C (some centres undefined),inactive,inactive,inactive,–,–,–
Cc1c(OCc2cccc(-c3ccc(C(=O)O)cc3)c2)cc2c(c1C)C(=O)C(C1CCCC1)C2 (centres undefined),inactive,inactive,inactive,–,–,–
C/C(=C/CO)CCC1C(C)CCC2C(C)(C)CCCC12C (centres undefined),inactive,inactive,inactive,–,–,–
Cc1ccc(NC(=O)c2ccc(CN3CCNCC3)cc2)cc1Nc1nccc(-c2cccnc2)n1,12.6 µM (active),28.2 µM (active),28.2 µM (active),–,–,–
O=C(Nc1cccnn1)N1CCN(c2nccc(-c3ccc(F)c(F)c3)n2)CC1,inactive,inactive,inactive,–,–,–
C/C(=C\CCC(C)C1=CCC2(C)OC3=C(CC12)C(=O)C(O)CC3)CO (centres undefined),inactive,inactive,inactive,–,–,–
COc1cc2ncnc(Nc3cccc(I)c3)c2cc1OC,inactive,inactive,inactive,–,–,–
COCCN(C(=O)c1cc(OC)c(OC)c(OC)c1)c1nc(-c2ccccc2)cs1,inactive,inactive,inactive,–,–,–
O=C(COc1ccc(C(=O)c2ccccc2)cc1)NC1CCN(Cc2ccccc2)CC1,inactive,inactive,inactive,–,–,–
COc1cc(/C=C2\CC[C@H]3COC[C@@H](c4cc(F)c(F)c(F)c4)N3C2=O)ccc1-n1cnc(C)c1,inactive,inactive,inactive,–,–,–
O=C(c1ccc(F)cc1)N1CCCC(c2nc(-c3ccc(F)cc3)no2)C1 (centres undefined),inactive,inactive,inactive,–,–,–
C=C1CC[C@@H]2[C@](C)(CO)[C@H](O)CC[C@@]2(C)[C@@H]1C/C=C1/C(=O)OCC1OC(=O)/C(=C/CO)C(O)C[C@@H]1C(=C)CC[C@@H]2[C@](C)(CO)[C@H](O)CC[C@]21C (some centres undefined),inactive,inactive,inactive,–,–,–
COC(=O)c1cc(Br)cnc1N1CCC(NC2CCCCC2)C(O)C1 (centres undefined),inactive,inactive,inactive,–,–,–
CC(=O)NCc1cccc(OC[C@@H](O)CNCCc2ccc(NS(=O)(=O)c3ccccc3)cc2)c1,inactive,inactive,inactive,–,–,–
COc1ccc2c(c1O[C@H]1CCNC1)CCC2,inactive,inactive,inactive,–,–,–
C/C=C/C=C/C=C/C(=O)O[C@@H]1C=C(CO)C(O)(C(=O)OC)[C@@]2(C)CCCC(C)(C)C12 (some centres undefined),inactive,inactive,inactive,–,–,–
